ELG1 repair inh = blocks ELG1-dependent DNA repair in HEK293T cells; HEK293T ELG1-luciferase reporter, luminescence, 16 h; DNA damage induced by 5-fluorouridine; Potency, µM (top dose mostly 46.1 µM), usual class: inhibitors; 2.3% of 330,000 active; AID 504467; also: nearly all actives have a fitted effect of over 55% in size
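Quantitative HTS, concentration-response format. 2,000 cells/well co-treated with 5-fluorouridine and compound, 16 hr in 5% CO2 at 37 °C; ONE-Glo luminescence read after 30 min.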
NPC1 promoter act = activators of NPC1 promoter | Huh7 NPC1 promoter luciferase reporter, 24 h | 2.4% of 320,000 active | Potency, µM (series often up to 9.22 µM), usual class: activators; also: nearly all actives have a fitted effect of over 60% in size
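Huh7 cells stably carrying NPC1 promoter–luciferase, plated in Opti-MEM with 10% FBS for 2 h, were exposed to compound in DMSO for 24 h at 37 °C; luciferase reagent was added for 10 min and luminescence read.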
Rab9 promoter act = activators of Rab9 promoter; Potency, µM (series often up to 9.22 µM), actives largely listed as activators; Huh7 Rab9 promoter-luciferase reporter, luminescence, 24 h; 2.8% of 320,000 active; also: nearly all actives have a fitted effect of over 60% in size
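Cells were plated at 1500 per well in reduced-serum medium with 10% FBS and left 2 h. Compound in DMSO was then added for 24 h at 37 °C. Reporter signal was read by luminescence after 10 min with luciferase detection reagent.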
ELG1 genotoxic = inducers of genotoxicity in HEK293T ELG1-luciferase cells. 1.3% of 330,000 active. HEK293T ELG1-luciferase reporter, luminescence, 16 h. Potency, µM (series often up to 46 µM), usual class: activators; also: nearly all actives have a fitted effect of over 60% in size
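Quantitative HTS format in 1536-well plates. HEK293T ELG1-luciferase reporter cells receive test compound and are incubated 16 hr at 37 °C, 5% CO2; ONE-Glo added, 30 min room temperature, then luminescence read.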
FLuc modulator = counter-screen for miR-21 project: firefly luciferase inhibitors or activators | P08659 | purified FLuc, Km substrates, luminescence inhibition | Potency, µM (highest dose often 57.5 µM), actives largely listed as inhibitors | 6.9% of 360,000 active | AID 588342; also: nearly all actives have a fitted effect of over 55% in size
Target sequence (P08659 whole entry, looked up): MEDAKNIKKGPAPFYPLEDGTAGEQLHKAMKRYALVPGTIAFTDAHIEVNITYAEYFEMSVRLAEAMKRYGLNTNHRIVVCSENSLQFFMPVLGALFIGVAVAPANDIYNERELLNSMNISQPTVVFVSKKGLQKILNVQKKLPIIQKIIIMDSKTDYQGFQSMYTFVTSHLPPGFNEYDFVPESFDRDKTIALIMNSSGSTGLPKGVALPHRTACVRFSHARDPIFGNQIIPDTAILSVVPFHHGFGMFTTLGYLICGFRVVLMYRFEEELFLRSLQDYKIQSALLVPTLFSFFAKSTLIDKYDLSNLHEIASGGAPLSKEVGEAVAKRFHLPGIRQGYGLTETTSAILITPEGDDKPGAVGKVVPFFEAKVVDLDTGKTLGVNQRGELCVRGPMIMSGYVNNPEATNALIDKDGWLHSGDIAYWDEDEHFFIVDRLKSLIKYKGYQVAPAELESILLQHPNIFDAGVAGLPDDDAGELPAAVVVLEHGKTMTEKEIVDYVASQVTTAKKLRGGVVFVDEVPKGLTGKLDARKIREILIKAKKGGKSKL
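Biochemical qHTS of compounds, final roughly 60 µM downward over six points, against 10 nM purified firefly luciferase using Km concentrations of substrates (10 uM D-luciferin, 10 uM ATP) in Tris acetate pH 7.5 buffer; luminescence output.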
SMN2 splice up = increases expression of the SMN2 splice variant. 2.8% of 210,000 active. Potency, µM (top dose mostly 46.1 µM), most hits filed as activators. HEK293 SMN2-luciferase splicing reporter, luminescence, 30-36 h; also: nearly all actives have a fitted effect of over 55% in size
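qHTS luciferase splicing reporter: luminescence rises when SMN2 exon 7 is included in transfected HEK293 cells. Compound exposure lasted 30-36 h at 37C, with 4.5 mM final sodium butyrate as control, followed by a ONE-Glo read.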
Hits are given with their value; - = inactive; ? = inconclusive; . = no result given; [ ] = dose if it differs, or a comment. Hits are enriched below; roughly 9.2% of the tested compounds scored in any of these assays. Calls follow the shape of the dose curve; as a rule, active = well fitted curve in the direction sought with a large enough effect; inconclusive = small, poorly fitted or top-dose-only effect, or another doubt; inactive = no such curve, though single readings can be large; an effect the other way counts as inactive or inconclusive.

SMILES | ELG1 repair inh | NPC1 promoter act | Rab9 promoter act | ELG1 genotoxic | FLuc modulator | SMN2 splice up
O=C(O)Cc1sc(-c2ccc(Cl)cc2)nc1-c1ccccc1 | - | - | - | - | 16.9µM | -
Cc1cc(NS(=O)(=O)c2ccc(NC(=S)NC(=O)/C=C/c3ccccc3)cc2)no1 | - | - | - | - | - | .
Cc1cccc(-n2ncc3c(N4CCN(c5ccccc5)CC4)ncnc32)c1 | . | . | . | . | - | .
OCCCNC(=S)Nc1ccc2nc(-c3ccccn3)c(-c3ccccn3)nc2c1 | - | - | - | - | - | -
CCCc1ccc2oc(C(=O)N3CCC(COC)C3)c(C)c2c1 (configuration not stated) | ? | 2.8µM | 2.8µM | ? | 12µM | .
CCC1(c2ccccc2)NC(=O)N(CC(=O)NNC(=O)c2ccoc2C)C1=O (configuration not stated) | - | - | - | - | - | .
N#CC1=C(N)NC(SCC(=O)c2ccc(Br)cc2)=C(C#N)C12CCCCC2 | ? | - | - | - | - | -
CC1Oc2ccccc2C=C1/C=N/NC(=O)c1ccccc1O (configuration not stated) | - | ? | ? | - | 1.7µM | 13µM
CCc1ccc(-c2nc(CS(=O)CC(=O)NCCc3ccc(Cl)cc3)c(C)o2)cc1 (configuration not stated) | . | . | . | . | - | .
COc1ccc(C(=O)/C=C2/c3ccccc3CC(C)(C)N2C)cc1OC | ? | - | - | - | - | -
O=C(Oc1ccc(C(=S)N2CCOCC2)cc1Cl)c1ccccc1F | ? | - | - | - | ? | .
CCCc1nn2c(N)c(/C=C3\C=Nc4ccccc43)c(=O)nc2s1 | - | - | - | - | - | -
NS(=O)(=O)c1ccc2nc(NC(=O)c3ccc(Br)o3)sc2c1 | ? | ? | ? | ? | 9.5µM | 18µM
CN1CCN(c2ccc(C(=O)c3ccc(F)cc3)cc2)CC1 | ? | ? | 3.16µM | 13µM | 10.7µM | ?
CCN(C(=O)c1cc2ccccc2oc1=O)c1ccccc1 | ? | ? | ? | 9.2µM | 9.5µM | -
CCCNC(=S)Nc1ccc(F)cc1F | 16µM | - | - | - | - | .
COc1cccc(-c2cc(C(=O)Nc3ccc([N+](=O)[O-])cn3)c3ccccc3n2)c1 | 13µM | - | - | - | ? | -
N#Cc1ccc(C(=O)NNC(=O)c2ccncc2)cc1 | - | - | - | - | - | .
CC(C)C[C@H](NC(=O)OC(C)(C)C)C(=O)N[C@@H](CO)[C@H](O)[C@@H]1C[C@@H]1C(=O)N1CCCC1 | ? | - | - | - | - | .
Cc1ccc(S(=O)(=O)Nc2c(C)nn(C)c2C)c(C)c1 | - | - | - | - | - | .
COc1ccc(NC(=O)c2cc(-c3ccccc3)nc3c2c(C)nn3-c2ccccc2)c(OC)c1 | - | - | - | - | - | -
Fc1ccc(-c2nnc(NC3=NCCCCC3)o2)cc1 | ? | ? | 0.089µM | ? | 0.6µM | -
Cc1ccc(OCCCCn2cnc3ccccc32)c(C)c1 | - | - | - | - | 11µM | -
COc1ccc(NC(=O)COC(=O)c2ccc3c(c2)OCO3)c(OC)c1 | - | . | . | - | . | .
COC(=O)c1c(-c2ccccc2)csc1N1C(=O)Nc2ccccc2N1O | ? | ? | 2.82µM | ? | 4.78µM | ?
SMILES | ELG1 repair inh | NPC1 promoter act | Rab9 promoter act | ELG1 genotoxic | FLuc modulator | SMN2 splice up
O=S(=O)(c1ccccc1)c1cnc(-c2ccccc2)nc1N1CCCCC1 | - | - | - | - | - | -
Cn1c(=O)c2c(nc(CN3CCc4ccccc4C3)n2Cc2cccc(Cl)c2)n(C)c1=O | ? | - | - | - | - | -
O=C(COc1ccccc1Cl)Nc1nc2c(s1)CCCC2 | . | . | . | . | 21µM | .
CC1CCCN(C(=O)COC(=O)COc2ccc(Cl)cc2)C1 (configuration not stated) | - | . | . | - | . | .
N#Cc1ccc(CO/N=C/c2ccccc2)cc1 | ? | ? | ? | ? | 24µM | ?
Cc1cccc(NC(=O)C2CCN(S(=O)(=O)c3ccc4c(c3)NC(=O)CO4)CC2)c1 | - | - | - | -[9.26 µM] | - | .
CC(C)C(NS(=O)(=O)c1ccc2c(c1)oc(=O)n2C)C(=O)N1CCN(c2cccc(Cl)c2)CC1 (configuration not stated) | . | . | . | . | - | -
Cc1ccc(S(=O)(=O)N(C)/N=C/c2ccc(N(C)C)cc2)cc1 | ? | - | - | - | - | .
CCc1ccccc1NC(=O)CSc1ncc(S(=O)(=O)c2ccccc2)c(N)n1 | . | . | . | . | - | .
O=C(N/N=C\c1ccc(Cl)s1)C1COc2ccccc2O1 (configuration not stated) | ? | - | - | - | - | .
COc1ccc(NC(=O)COC(=O)COc2cccc3c2OC(C)(C)C3)cc1 | - | - | - | - | - | .
COc1ccc2nc(Nc3ccccc3)sc2c1 | ? | 3.5µM | 1.6µM | - | 1.5µM | 11µM
O=Cc1c2[nH]c3ccccc3c2cc2[nH]c3ccccc3c12 | . | . | . | . | . | -
CC1(C)Cc2c(sc(NC(=O)c3ccco3)c2C#N)CO1 | ? | 1.6µM | 3.2µM | ? | 1.9µM | ?
O=C(Nc1ccc(O)cc1)c1cc2ccccc2c(=O)s1 | ? | 4µM | ? | - | ? | .
O=C(N/N=C/c1c[nH]c2ccccc12)c1cc(-c2ccc3ccccc3c2)n[nH]1 | - | - | - | - | 9.5µM | -
CC(C)c1ccc(N)c(S(=O)(=O)O)c1 | - | - | - | - | - | .
COc1ccc(-c2cc(C(=O)N3CCN(c4ncccn4)CC3)c3ccccc3n2)cc1 | 16µM | ? | ? | - | 0.67µM | .
CN(C)c1ccc(-n2cc3c(=O)n(C)c(=O)n(C)c3c2)cc1 | ? | ? | ? | ? | 16.9µM | -
COc1cccc(OC)c1C(=O)NC(=S)Nc1cc(-c2nc3ccccc3[nH]2)ccc1Cl | 8.2µM | - | - | - | ? | -
Cc1[nH]c2ccccc2c1CCNC(=O)c1c(N)no[n+]1[O-] | - | - | - | - | - | -
COc1cc(C(c2c(C)[nH][nH]c2=O)c2c(C)[nH][nH]c2=O)ccc1OCc1ccc([N+](=O)[O-])cc1 | ? | - | - | 18µM | - | 18µM
O=c1c2cnn(-c3ccccc3)c2nc(-c2cccs2)n1-c1cccc(Cl)c1 | 15µM | - | - | - | - | -
Cn1c(O)c(N=NC(=O)c2cc(-c3cccs3)nc3ccccc23)c2ccccc21 | 15µM | - | - | - | 2.7µM | -
CCn1c(SC2CCOC2=O)nnc1-c1ccc(Cl)cc1 (configuration not stated) | - | - | - | - | - | -
CCN1CCN(c2nnc(-c3ccccc3)c3ccccc23)CC1 | - | - | - | - | - | .
COc1ccccc1C(=O)NNC(=O)c1ccc(Cl)cc1 | - | - | - | - | 15µM | .
